# In PubChem BioAssay (NCI):
# About 83,000 compounds went through this panel and 20% of them were active in at least one assay; those are over-represented in the sample as a whole.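 Compound tested at a single concentration for 48 hours in 96-well plates; a percent growth value below 10 was scored as active.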 Active and inactive are the calls of the source.
# System: ACHN renal
# Test: NCI-60 one-dose screen, 48 h (100 = growth as untreated, 0 = no growth, -100 = all killed)
# Conditions: 10 µM
row,Structure (SMILES),growth
1,O=C(NO)c1ccc(Cn2ccc3c(Nc4ccccc4)ncnc32)cc1,1.86% (active)
2,CC(=O)Nc1nc(-c2ccc(N3CCN(C)CC3)c(NS(=O)(=O)c3cccc4c(N(C)C)cccc34)c2)cs1,60.7% (inactive)
3,CCCCCCCCCCCCCCCCCCCC(=O)NCCc1c[nH]c2ccc(OC(=O)CCCC(=O)OCCOOCCOOCCOOCCOOCCOOCCOOCCOOCCOOCCOOCCOOCCOOCCOC)cc12,59.9% (inactive)
4,COC[C@@H](CC(C)C)N=C1NC(=O)/C(=C/c2ccc3ncsc3c2)N1,6.22% (active)
5,O=C(NC(=S)N1CCN(c2ncnc3c2cnn3-c2ccccc2)CC1)c1ccc(Cl)cc1,24.5% (inactive)

# System: CAKI-1 renal
# Test: as above
# Conditions: 10 µM
row,Structure (SMILES),growth
1,CN1CCN(c2ccc(Nc3nc(NCCCNC(=O)c4ccc(F)cc4)c4sccc4n3)cc2)CC1,69.8% (inactive)
2,O=C(CS(=O)(=O)c1oc(-c2ccc(Cl)cc2)nc1S(=O)(=O)c1ccc(Cl)cc1)N1CCOCC1,30.9% (inactive)
3,COc1ccc(C(=O)NC(=S)N2CCN(c3ncnc4c3cnn4-c3ccccc3)CC2)cc1,28.1% (inactive)
4,COc1cccc(COc2ccc(/C=C3\Oc4cc(O)ccc4C3=O)cc2)c1,-23% (active)
5,O=C(O)CCCCCCCCCCN1C(=O)/C(=C/c2cnc(-c3ccc(Cl)cc3)s2)SC1=S,12.2% (inactive)
6,COc1cccc(C(N)=Nc2ccc(OCCCCCCn3cncn3)cc2)c1,39.1% (inactive)
7,CN(C)c1cccc2c(S(=O)(=O)Nc3cccc(-c4csc(NC(=O)CCCCCN5CCN(c6cc7c(cc6F)C(=O)N(C6CCC(=O)NC6=O)C7=O)CC5)n4)c3)cccc12 (stereo not drawn),79.4% (inactive)
8,Cc1ccc(C(C)C)cc1NC(=O)c1ccccc1O,32.3% (inactive)
9,NC(=Nc1ccc(OCCCCCCCCn2ccnn2)cc1)c1ccccc1,37.9% (inactive)
10,O=c1[nH][nH]c(Nc2ccccc2)c1N=Nc1ccc(F)cc1,59.3% (inactive)
11,COc1ccc2[nH]c(O)c(N=NC(=O)c3cc(-c4ccc(C)cc4)nc4ccccc34)c2c1,95.5% (inactive)
12,CN1C(=O)/C(=C/c2nccs2)SC1=S,72.9% (inactive)
13,CNC(=O)c1cc(-c2ccc(NC(=O)Nc3ccc(C)cc3)cc2)nc2cccnc12,92.8% (inactive)
14,CC(=O)NNc1ccc2nnc(-c3ccc(Br)cc3)n2n1,90.3% (inactive)
15,O=c1oc2ccc(-c3ccc(F)cc3F)cc2c(=O)n1-c1ccc(F)c(Cl)c1,-20.4% (active)
16,CCN1CCN(c2ccc(NC(=O)Nc3ccc(-c4cc(C(=O)NC(C)C)c5ncccc5n4)cc3)cc2C(F)(F)F)CC1,-95.2% (active)
17,COC(=O)C(Cc1ccc(O)c(O)c1)NC(=O)C(CSC/C=C(\C)CCCC(C)CCCC(C)CCCC(C)C)NC(C)=O (stereo not drawn),28.4% (inactive)
18,CN1CCN(c2ccc(Nc3nc(NCCCNC(=O)c4ccc(Cl)cc4)c4sccc4n3)cc2)CC1,79.9% (inactive)
19,CCCCCCCCCCCCCCCCCCCC(=O)NCCc1c[nH]c2ccc(O)cc12,105% (inactive)
20,CCCCCc1ccc(S(=O)(=O)N(C(C)=O)c2cc(-c3csc(N(C)C(C)=O)n3)ccc2N2CCN(C)CC2)cc1,31.8% (inactive)
21,COc1ccc2[nH]c(O)c(N=NC(=O)COc3ccc(NC(=O)Nc4ccc(Cl)cc4)cc3)c2c1,99.7% (inactive)
22,CCCCCCCCCCCCCCCCCCCC(=O)NCCc1c[nH]c2ccc(OC(=O)NOCCOCCOCCOCCOCCOCCOCCOCCOCCOCCOCCOCCOCCOCCOCCOCCOCCOCCOCCOCCOCCOCCOC)cc12,7.27% (active)
23,CC1(C)CC[C@]2(C(=O)N3CCOCC3)CC[C@]3(C)C(=CC[C@@H]4[C@@]5(C)CC[C@H](NCO)C(C)(C)[C@@H]5CC[C@]43C)[C@H]2C1,-96.2% (active)
24,Cc1ccc(-c2cc(C(=O)N=Nc3c(O)[nH]c4ccc(Br)cc34)c3ccccc3n2)cc1,73.6% (inactive)
25,CCC(C)S(=O)(=O)c1oc(-c2ccc(C)cc2)nc1S(=O)(=O)c1ccccc1 (stereo not drawn),-100% (active)
26,CCCCCc1ccc(S(=O)(=O)Nc2cc(-c3csc(N(C)C(C)=O)n3)ccc2N2CCN(C)CC2)cc1,38.9% (inactive)
27,C/C(=C\CC/C=C(\C)CC/C=C(\C)CC[C@@H](O)C(C)(C)O)CC/C=C(\C)CC[C@@H](O)C(C)(C)O,47.4% (inactive)
28,CC(C)C(=O)Nc1ccc(C(=O)NC(=S)Nc2ccc(C(=O)O)cc2)cc1,99.3% (inactive)
